Compounds with a hit are over-represented: about 4.7% of the library has one in this group of screens.
TRHR enhancer = allosterically enhances the human TRH receptor; P34981; TRHR cells, fluo-8 calcium fluorescence, EC20 TRH enhancement; enhancement, % at 2 µM; 0.66% of 360,000 active; in the data active means enhancement above about 30%
Target sequence (P34981 whole entry, looked up): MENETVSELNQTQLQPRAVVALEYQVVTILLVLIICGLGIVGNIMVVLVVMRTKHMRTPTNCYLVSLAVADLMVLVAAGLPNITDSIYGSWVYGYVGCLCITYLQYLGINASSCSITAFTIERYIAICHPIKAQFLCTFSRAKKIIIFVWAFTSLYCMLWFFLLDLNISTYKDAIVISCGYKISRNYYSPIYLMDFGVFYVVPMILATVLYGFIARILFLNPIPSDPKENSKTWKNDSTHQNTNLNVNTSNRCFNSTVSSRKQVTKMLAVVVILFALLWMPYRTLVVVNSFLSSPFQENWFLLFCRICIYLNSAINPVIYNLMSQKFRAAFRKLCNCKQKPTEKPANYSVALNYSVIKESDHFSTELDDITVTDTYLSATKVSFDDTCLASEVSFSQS
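TRHR-expressing cells loaded with fluo-8 calcium dye were read kinetically (ex 480/em 530) during compound addition, then stimulated with an EC20 of TRH (10 nM final). Enhancement of the Gq-mediated intracellular calcium response was scored.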
D1 antag = human D1 dopamine receptor antagonism; 3.2% of 360,000 active; P21728; HEK293 TREx D1 cells, calcium flux, dopamine EC80; hits give low values; activity change, negative = inhibition, % at 10 µM; in the data active means activity change below about -30%
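Antagonism measured as reduced calcium response to an EC80 dopamine addition following 180 s compound pre-read; cells were inducible HEK293 Trex D1 plated overnight at 30 C, read kinetically at 1 cycle/sec.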
D1 potentiator = enhances dopamine response at the human D1 receptor; potentiation, % at 10 µM; 0.036% of 360,000 active; P21728; HEK293 TREx D1 cells, calcium flux, dopamine EC20 potentiation; AID 504651; in the data active means potentiation above about 30%
TRHR agonist = agonists of human TRH receptor. TRHR cells, calcium flux fluo-8, FDSS agonist mode. activation, % at 2 µM. 0.18% of 360,000 active
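Fluo-8-loaded TRHR cells; 10 s baseline, compound added, kinetic Ca2+ fluorescence read 1/s, agonist mode.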
D1 ag = activates the human D1 dopamine receptor | P21728 | HEK293 T-REx D1 cells, calcium flux, agonist mode | activation, % at 2 µM | 1% of 360,000 active
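Tetracycline-induced HEK293 TREx D1 cells, force-coupled to calcium signalling, were dye-loaded with a no-wash calcium kit. Compound was pin-added after a 10 s baseline. Fluorescence was read kinetically at 1 cycle/s for 180 s, with calcium rises flagged as agonism.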
Of the large screens only hits and unclear results are named; the others gave an inactive call. Unless noted, no stated cut-off is given here; in the data, active means activation above about 30%; inactive means the rest.

Cc1cccc(Cn2cccc(C(=O)Nc3nnc(C)s3)c2=O)c1	none (no result: D1 antag)
Cc1oc(-c2ccc(Cl)cc2)nc1CN1C(=O)CN=C(c2ccccc2)c2cc(Cl)ccc21	none
Nc1c(C(=O)Nc2ccc(Cl)c(C(F)(F)F)c2)sc2nc3c(cc12)N1CCC3CC1	none
Cc1cccc(-n2c(/C=C/c3c[nH]c4ccccc34)nc3ccccc3c2=O)c1	none
CCCSc1nc2ccccc2c(=O)n1-c1ccccc1OC	none
Cc1cccc(Cn2cccc(C(=O)Nc3nc4ccccc4s3)c2=O)c1	none (no result: D1 antag)
COc1cc(/C=C/C(=O)c2c(O)n(CCc3ccccc3)c(=O)[nH]c2=O)ccc1O	D1 ag 42
Cc1ccc(N2C(=O)/C(=C/N3CCN(C(=O)c4ccco4)CC3)C(=O)NC2=S)cc1C	D1 antag -34.5
O=C(c1ccc2c(c1)N(Cc1c(F)cccc1Cl)C(=O)c1ccccc1S2)N1CCC2(CC1)OCCO2	none
CN(C)C1(CNC(=O)Nc2ccc(Cl)c(Cl)c2)CCCCC1	D1 ag 32
CCNCC(O)c1cccc(O)c1 (stereo unspecified)	none
N#Cc1cc2c(nc1SCC(=O)Nc1ccc(Cl)c(C(F)(F)F)c1)C1CCN2CC1	none
CN1CCN(c2cc([N+](=O)[O-])ccc2Cl)CC1	D1 antag -51
Cc1cc(C)cc(-n2c(=O)[nH]c3ccccc3c2=O)c1	none
Cc1ccc2c(c1)C(Cc1nc3ccccc3c(=O)n1-c1ccc(Br)cc1)C(=O)N2 (stereo unspecified)	none
CC(C)(C)c1cc([N+](=O)[O-])cc(C(C)(C)C)c1O	D1 antag -35.9, D1 ag 34.2
C=CCN1C(=O)/C(=C/c2cccs2)C(=O)NC1=S	none
COC(=O)C(O)(c1ccc(NC(=S)NC(=O)c2ccc(Cl)cc2Cl)cc1)C(F)(F)F (stereo unspecified)	D1 antag -32.0, D1 ag 31.2
CCN(CC)c1ccc(C=C2C(=O)N(C)C(=S)N(C)C2=O)o1	D1 ag 50.2
COc1ccc(N2C(=O)NC(=O)/C(=C\c3cn(C)c4ccccc34)C2=O)cc1	D1 ag 54.5
CCOC(=O)C(O)(c1ccc(NC(=S)NC(=O)c2ccc(Cl)cc2Cl)cc1)C(F)(F)F (stereo unspecified)	D1 ag 44.2
FC(F)(F)c1ccc2c(c1)nnn2C1CCN(Cc2nnnn2Cc2ccccc2)CC1	D1 antag -42.3
CCN(CC)c1ccc(/C=C/[N+](=O)[O-])cc1	TRHR agonist 72, D1 ag 254
CC1(C)CC(CCNCc2ccc3c(c2)OCO3)(Cc2ccccc2)CCO1 (stereo unspecified)	D1 ag 61.4
CCN(CC)CCSc1nc2ccccc2c(=O)n1-c1ccc(Cl)cc1	none
CCN1CCN(Cc2ccc(OC(F)(F)F)cc2)CC1	D1 antag -33.6
COc1ccc(N2C(=O)/C(=C/c3ccc(N(C)C)o3)C(=O)NC2=S)cc1	D1 ag 35.4
Cc1cc(-n2c(/C=C/c3cccs3)nc3ccccc3c2=O)ccc1Br	D1 antag -32
Cc1ccc(OCC(=O)Nc2ccc(Cl)cc2C(=O)c2ccccc2)c(Br)c1	none
C=CCN1CCc2cccc3c2[C@H]1Cc1ccc(O)c(O)c1-3	D1 antag -90, D1 ag 32
CCN(CC)c1ccc(/C=C2\C(=O)NC(=S)N(C)C2=O)o1	D1 ag 64.7
CCN(CC)C(=O)c1ccc(NC(=O)CCn2nc(-c3ccc(C)cc3)c3ccccc3c2=O)cc1	none
CCOc1ccc(CN(CCc2ccc3c(c2)OCO3)Cc2cccc(C)c2)cc1	none
Brc1ccc2c(c1)C(OC1CN3CCC1CC3)c1ccccc1CS2 (stereo unspecified)	D1 antag -36
COc1cccc(N2C(=O)/C(=C/c3ccc(C)o3)C(=O)NC2=S)c1	none
CCCCC12CN3CC(C)(CN(C1)C3c1ccccn1)C2=O (stereo unspecified)	none
COCCNCCOc1ccc(C(C)(C)c2ccccc2)cc1	D1 ag 38
Cc1ccc(Cn2nnnc2CN2CCC(n3nnc4cc(C(F)(F)F)ccc43)CC2)cc1	D1 antag -39.1
O=C1NC(=S)N(Cc2ccco2)C(=O)/C1=C\c1cccs1	TRHR enhancer 50.9
CN[C@@H]1C[C@@H](c2ccc(Cl)c(Cl)c2)c2ccccc21	D1 antag -51.2
Fc1ccc(CCNCc2cccc(Cl)c2)cc1	D1 ag 42
O=C1NC(=S)N(c2ccccc2)C(=O)/C1=C/c1ccco1	none
CC(NCc1ccc(Cl)c(Cl)c1)C(O)c1ccccc1 (stereo unspecified)	none
CCOC(=O)C(O)(c1ccc(NC(=O)Oc2ccccc2)cc1)C(F)(F)F (stereo unspecified)	none

Screening results: PubChem BioAssay, National Center for Advancing Translational Sciences (NCATS)
